These results are taken from PubChem BioAssay (EPA / NIEHS).

Inconclusive results are not listed. Active and inactive are the calls of the source. How the source made its calls, unless noted: active means hit-call score of the fitted dose curve at least 0.9, where 1 is the maximum; inactive means score below 0.9.

Experiment [1] can be described thus: ATG_TCF_b_cat_CIS: Attagene CIS-FACTORIAL HepG2 Assay for human T-Cell-Factor with beta-catenin (TCF/b-cat) (AID 2282965). As to conditions: HepG2 TCF/beta-catenin cis-reporter transcription, actives raise or lower the signal. The essentials: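 Endogenous transcription factor activity is captured through cis-promoter reporter constructs transiently introduced into human HepG2 liver cells. Induced reporter mRNA is measured after 24 h and fitted bidirectionally relative to DMSO.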

The nature of experiment [2]: ATG_TAL_CIS: Attagene CIS-FACTORIAL HepG2 Assay for human TAL Basal Promoter (AID 2282966).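 Further: background control endpoint measuring basal TAL promoter reporter mRNA not a specific factor.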 The note with it: HepG2 Attagene cis-factorial TAL promoter reporter; actives raise or lower the signal. The essentials:
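Readout: reporter mRNA, fluorescence by CE. System: HepG2, transient multi-reporter transfection, endogenous TF activity. Exposure: 24 h. Analysis: bidirectional, DMSO-normalized; background control.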

Experiment [3] can be described thus: ATG_TGFb_CIS: Attagene CIS-FACTORIAL HepG2 Assay for human Transforming Growth Factor (TGF) (AID 2282967). The note with it: HepG2 Attagene CIS TGFb reporter, mRNA transcription; actives raise or lower the signal. The essentials:
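HepG2 cells transiently transfected with cis-promoter-driven multiple reporter units measure endogenous TF activity; reporter mRNA quantified at 24 h by RT-PCR, FAM labeling, HpaI digestion and capillary electrophoresis. Bidirectional fit vs DMSO.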

Experiment [4] is described as follows: ATG_VDRE_CIS: Attagene CIS-FACTORIAL HepG2 Assay for human Vitamin D Receptor Element (VDRE) (AID 2282968). As to conditions: HepG2 VDRE cis-reporter transcription, actives raise or lower the signal. The essentials:
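Reporter mRNA induction, quantified by capillary electrophoresis of fluorescently labelled RT-PCR products, was read 24 h after dosing HepG2 cells carrying transiently transfected cis-regulated reporter units; gain or loss relative to DMSO.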

For experiment [5], the target named is Nuclear receptor subfamily 1 group I member 3 (Homo sapiens) (UniProt Q14994). Kind of experiment: ATG_CAR_TRANS: Attagene TRANS-FACTORIAL HepG2 Assay for human Constitutive Androstane Receptor (CAR) (AID 2282969; active means hit-call score of the fitted dose curve at least 0.9, where 1 is the maximum;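 further: activators raise reporter mRNA above DMSO so AC50 marks induction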). As to conditions: HepG2 Attagene TRANS-FACTORIAL CAR reporter. The essentials: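 Readout is reporter mRNA induction, quantified by fluorescent primer extension and capillary electrophoresis after RT-PCR. Cells were HepG2 transiently carrying chimeric NR-Gal4 constructs with GAL4-UAS reporters, treated for 24 h; activity scored upward from DMSO.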
Chain of Nuclear receptor subfamily 1 group I member 3 (Homo sapiens) (Q14994 whole entry, looked up, the tested form may be a part): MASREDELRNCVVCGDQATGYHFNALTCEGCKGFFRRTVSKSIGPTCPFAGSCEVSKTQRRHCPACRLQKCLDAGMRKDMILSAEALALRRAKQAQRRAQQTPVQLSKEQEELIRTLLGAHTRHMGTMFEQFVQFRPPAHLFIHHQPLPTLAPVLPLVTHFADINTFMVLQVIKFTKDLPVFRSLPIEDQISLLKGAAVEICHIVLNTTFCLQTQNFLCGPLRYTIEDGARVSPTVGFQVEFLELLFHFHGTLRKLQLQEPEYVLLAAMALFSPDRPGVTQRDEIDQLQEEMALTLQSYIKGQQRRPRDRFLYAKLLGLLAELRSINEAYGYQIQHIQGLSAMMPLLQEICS

Experiment [6] concerns the target Estrogen receptor (Homo sapiens) (UniProt P03372). Kind of experiment: ATG_ERa_TRANS: Attagene TRANS-FACTORIAL HepG2 Assay for human Estrogen Receptor alpha (ERa) (AID 2282970; active means hit-call score of the fitted dose curve at least 0.9, where 1 is the maximum). As to conditions: HepG2 Attagene TRANS ERa GAL4 reporter, mRNA. The essentials:
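Transactivation via ERa-Gal4 chimera in HepG2; 24 hour incubation; reporter mRNA detected by fluorescence RT-PCR and capillary electrophoresis.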

In experiment [7] the target is X-box-binding protein 1 (Homo sapiens) (UniProt P17861). Kind of experiment: ATG_Xbp1_CIS: Attagene CIS-FACTORIAL HepG2 Assay for human X-box Binding Protein 1 (XBP1) (AID 2282972). As to conditions: HepG2 XBP1 cis-element reporter, Attagene multiplex; actives raise or lower the signal. The essentials:
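HepG2 cells transiently transfected with cis-regulated multiple reporter transcription units; endogenous transcription factor activity measured 24 hours after chemical dosing. Reporter mRNA quantified by RT-PCR, 6-FAM primer extension, HpaI digestion and capillary electrophoresis; bidirectional fitting versus DMSO.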

Experiment [8] can be described thus: ATG_GAL4_TRANS: Attagene TRANS-FACTORIAL HepG2 Assay for GAL4 (Internal Marker) (AID 2282976; active means hit-call score of the fitted dose curve at least 0.9, where 1 is the maximum). The note with it: HepG2 Attagene TRANS GAL4 internal marker reporter. The essentials: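 Fluorescence from capillary electrophoresis of labelled RT-PCR products quantifies reporter mRNA induction after 24 h dosing of HepG2 cells carrying transfected GAL4-UAS reporter transcription units. Vehicle DMSO serves as baseline.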

Experiment [9] can be described thus: ATG_M_19_TRANS: Attagene TRANS-FACTORIAL HepG2 Assay for M19 Transcription Factor (Internal Marker) (AID 2282974; active means hit-call score of the fitted dose curve at least 0.9, where 1 is the maximum). The note with it: HepG2 Attagene TRANS-FACTORIAL M19 internal marker reporter. The essentials: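 24 h chemical exposure of transiently transfected HepG2 (MRTU library). RNA → oligo(dT) RT → PCR → 6-FAM labelling → HpaI cut → CE fluorescence. Positive-direction fit vs DMSO baseline; background internal-marker readout.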

Experiment [10] has as its target Steroid hormone receptor ERR1 (Homo sapiens) (UniProt P11474). As to the kind of experiment: ATG_ERRa_TRANS: Attagene TRANS-FACTORIAL HepG2 Assay for human Estrogen-Related Receptor alpha (ERRa) (AID 2282971; active means hit-call score of the fitted dose curve at least 0.9, where 1 is the maximum). As to conditions: HepG2 Attagene TRANS reporter, ERRa transactivation. The essentials: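 HepG2 cells were transiently transfected with multiple GAL4-UAS reporter units, then dosed with compound for 24 h. Total RNA was reverse-transcribed, reporter cDNA PCR-amplified and fluorescently labelled, and fragments resolved by capillary electrophoresis; induction was compared with DMSO.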

Chain of X-box-binding protein 1 (Homo sapiens) (P17861 whole entry, looked up): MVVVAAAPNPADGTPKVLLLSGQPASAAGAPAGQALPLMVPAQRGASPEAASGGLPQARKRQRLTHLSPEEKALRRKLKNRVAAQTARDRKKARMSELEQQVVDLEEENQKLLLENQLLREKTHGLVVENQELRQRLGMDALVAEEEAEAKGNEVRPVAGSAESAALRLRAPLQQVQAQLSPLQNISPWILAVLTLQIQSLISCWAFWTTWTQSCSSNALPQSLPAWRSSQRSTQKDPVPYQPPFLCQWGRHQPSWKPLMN
Chain of Estrogen receptor (Homo sapiens) (P03372 whole entry, looked up, the tested form may be a part): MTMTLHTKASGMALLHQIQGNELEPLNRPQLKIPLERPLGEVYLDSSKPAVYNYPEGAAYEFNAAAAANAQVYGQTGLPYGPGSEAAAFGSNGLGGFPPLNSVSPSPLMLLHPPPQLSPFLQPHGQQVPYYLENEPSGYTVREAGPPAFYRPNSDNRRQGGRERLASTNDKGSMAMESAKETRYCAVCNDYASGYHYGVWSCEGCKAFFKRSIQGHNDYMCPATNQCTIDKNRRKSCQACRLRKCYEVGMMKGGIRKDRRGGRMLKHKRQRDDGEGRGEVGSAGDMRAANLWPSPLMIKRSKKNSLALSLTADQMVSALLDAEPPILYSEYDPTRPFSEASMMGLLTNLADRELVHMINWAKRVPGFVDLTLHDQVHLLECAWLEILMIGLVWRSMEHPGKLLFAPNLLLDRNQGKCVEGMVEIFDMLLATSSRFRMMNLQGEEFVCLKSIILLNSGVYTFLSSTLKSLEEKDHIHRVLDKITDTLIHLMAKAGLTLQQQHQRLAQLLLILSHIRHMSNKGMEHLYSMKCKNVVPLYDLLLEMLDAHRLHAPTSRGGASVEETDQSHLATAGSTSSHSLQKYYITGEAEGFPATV
Chain of Steroid hormone receptor ERR1 (Homo sapiens) (P11474 whole entry, looked up, the tested form may be a part): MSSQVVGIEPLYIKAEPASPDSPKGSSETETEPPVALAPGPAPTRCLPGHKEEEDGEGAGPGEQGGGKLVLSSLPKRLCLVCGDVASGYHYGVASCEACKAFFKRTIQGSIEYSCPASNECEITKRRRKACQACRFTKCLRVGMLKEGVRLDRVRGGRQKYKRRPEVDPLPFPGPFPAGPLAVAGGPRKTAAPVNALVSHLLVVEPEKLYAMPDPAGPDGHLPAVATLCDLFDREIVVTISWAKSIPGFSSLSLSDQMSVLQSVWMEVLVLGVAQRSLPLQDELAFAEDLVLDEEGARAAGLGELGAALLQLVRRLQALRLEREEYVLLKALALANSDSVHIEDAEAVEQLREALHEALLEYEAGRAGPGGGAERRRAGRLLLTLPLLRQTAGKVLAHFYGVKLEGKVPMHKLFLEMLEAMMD

For orientation: AC50 means the concentration giving half of the maximal activity seen. In the case of `CC(C)Nc1ccc(NC(C)C)c2c1C(=O)c1ccccc1C2=O`, the compound was classed as inactive in [1], in experiment [2], in experiment [3], in experiment [5], in experiment [6] and in [7]. The call in experiment [8] was inactive. Further, the AC50 in experiment [4] is 0.417 µM (active).

Turning to `C=CC(=O)OCC(F)(F)C(F)(F)C(F)(F)C(F)(F)C(F)(F)C(F)(F)C(F)(F)C(F)F`, the AC50 in experiment [1] is 89.1 µM (active); in [6], 1.52 µM (active). The result in [2], in experiment [3], in [4], in [5] and in [7] was inactive.

With `CN1CN(C)CN(C)C1`, the call in [1], in [2], in experiment [3], in experiment [4] and in experiment [5] was inactive. Besides, the AC50 in [7] is 169 µM (active).

With `CCCCOC(=O)C(C)O` (stereo not drawn), the outcome in experiment [1], in [2], in [3], in [4], in experiment [5] and in [7] was inactive. The outcome in experiment [9] and in experiment [8] was inactive.

As to `Cc1cc(=O)[nH]c(C(C)C)n1`, the result in [1], in experiment [2], in experiment [3], in experiment [4], in experiment [5] and in experiment [10] was inactive. Besides, the call in experiment [7] and in [8] was inactive.

As for `C[C@]12CC[C@H]3C(=CCc4cc(O)ccc43)[C@@H]1CCC2=O`, the result in [1], in [2], in experiment [3], in experiment [4], in experiment [5] and in experiment [10] was inactive. Also, the call in [7], in experiment [9] and in experiment [8] was inactive.

As to `CN(N=O)C(=O)N[C@@H]1[C@@H](O)[C@H](O)[C@@H](CO)O[C@@H]1O`, the outcome in [1], in experiment [2], in [3], in experiment [4], in experiment [5] and in experiment [7] was inactive. For the same compound, the result in experiment [9] was inactive.

For `CCN(CC)c1ccc(C=O)cc1`, the compound was classed as inactive in experiment [1], in [2], in experiment [3], in experiment [5], in experiment [6] and in experiment [7]. The AC50 in experiment [4] is 163 µM (active).

On to `CC(O)C#CC(C)O` (stereo not drawn), for which the AC50 in [1] was 99.5 µM (active); in [4], 39.5 µM (active); in experiment [5] it was 99.5 µM (active). Besides, the call in experiment [2], in experiment [3], in experiment [6] and in experiment [7] was inactive.

For the compound `CCC(=O)OC(C)c1ccccc1` (stereo not drawn), the compound was classed as inactive in experiment [1], in experiment [2], in experiment [3], in experiment [4], in [5] and in [7]. For the same compound, the compound was classed as inactive in experiment [9] and in [8].

Turning to `CCCCC(CC)COC(=O)c1ccc(N(C)C)cc1` (stereo not drawn), the outcome in experiment [1], in experiment [2], in [3], in experiment [4], in experiment [5] and in [7] was inactive. In addition, in experiment [6], the AC50 is 5.75 µM (active).

As to `CC(C)(C)C(=O)C1C(=O)c2ccccc2C1=O`, the call in [1], in [2], in experiment [3], in experiment [5], in experiment [6] and in experiment [7] was inactive. For the same compound, the half-maximal activity concentration (AC50) in experiment [4] was 42.2 µM (active).

For the compound `O=C(c1ccccc1)c1ccc(Cl)cc1`, the call in experiment [1], in experiment [2], in experiment [5] and in experiment [7] was inactive. In addition, the values for the AC50 in experiment [3], in experiment [4] and in [6] were 100 µM (active), 47.6 µM (active) and 12.1 µM (active), respectively.

Take `N#Cc1ccccc1O`: the result in experiment [1], in experiment [2], in [3], in experiment [4], in experiment [5] and in experiment [7] was inactive.

In the case of `N#CCCOCCC#N`, the call in experiment [1], in [2], in experiment [3], in experiment [4], in [5] and in [10] was inactive. In addition, the outcome in experiment [7] and in experiment [8] was inactive.

As to `O=S(=O)(O)c1ccc(Cl)cc1`, the compound was classed as inactive in experiment [1], in [2], in experiment [3], in [4], in [5] and in experiment [6]. Moreover, the result in [7] and in experiment [8] was inactive.

For the compound `CCc1cc(Cc2cc(CC)c(N)c(CC)c2)cc(CC)c1N`, the half-maximal activity concentration (AC50) in experiment [1] is 33.4 µM (active); in experiment [2], 53.4 µM (active); in experiment [4] it was 11.6 µM (active); in experiment [7], 38.3 µM (active). Also, the compound was classed as inactive in experiment [3], in experiment [5] and in [6].

For `NS(=O)(=O)C(F)(F)C(F)(F)C(F)(F)C(F)(F)C(F)(F)C(F)(F)F`, the compound was called inactive in experiment [1], in [2], in experiment [5] and in [7]. Besides, the half-maximal activity concentration (AC50) in [3] was 54.4 µM (active); in experiment [4] it was 36.4 µM (active); in experiment [6] it was 13.9 µM (active).

With `O=S(=O)(OCC(F)(F)F)C(F)(F)C(F)(F)C(F)(F)C(F)(F)F`, the half-maximal activity concentration (AC50) was 104 µM (active) in [1] and 150 µM (active) in experiment [2]. Moreover, the result in experiment [3], in experiment [4], in experiment [5], in experiment [10], in experiment [7] and in [9] was inactive. Besides, in experiment [8], the compound was classed as inactive.

`CC(C)(C)c1cc(CCC(=O)OCC(COC(=O)CCc2cc(C(C)(C)C)c(O)c(C(C)(C)C)c2)(COC(=O)CCc2cc(C(C)(C)C)c(O)c(C(C)(C)C)c2)COC(=O)CCc2cc(C(C)(C)C)c(O)c(C(C)(C)C)c2)cc(C(C)(C)C)c1O`: the call in experiment [1], in experiment [2], in experiment [3], in [4], in experiment [5] and in [7] was inactive. Besides, in [6], the half-maximal activity concentration (AC50) was 21.8 µM (active).

Consider `Cc1cnccn1`, for which the compound was classed as inactive in experiment [1], in [2], in experiment [3], in experiment [4], in experiment [5] and in experiment [7]. The call in experiment [9] and in [8] was inactive.

Regarding `O=C(O)CCC(F)(F)C(F)(F)C(F)(F)F`, the compound was classed as inactive in experiment [1], in experiment [2], in [3], in experiment [4], in [5] and in experiment [10]. The compound was called inactive in [7] and in experiment [8].

For the compound `CCC/C=C/CO`, the outcome in [1], in experiment [2], in experiment [3], in [4], in experiment [5] and in experiment [7] was inactive. Moreover, the outcome in [9] and in experiment [8] was inactive.

Regarding `CC1=CCC2C(=O)OC(=O)C2C1` (stereo not drawn), the compound was called inactive in [1], in experiment [2], in experiment [3], in experiment [4], in [5] and in experiment [7]. In addition, the result in [9] was inactive.

Regarding `O=C=Nc1cccc2c(N=C=O)cccc12`, the outcome in experiment [1], in [2], in [3], in experiment [4], in experiment [5] and in [10] was inactive. The outcome in experiment [7], in [9] and in experiment [8] was inactive.

As for `Cc1cc(C)c(O)c(C(C)(C)C)c1`, the compound was classed as inactive in experiment [1], in experiment [2], in experiment [3], in experiment [5], in [6] and in [7]. The half-maximal activity concentration (AC50) in [4] was 25.9 µM (active).

Take `Cc1ccc(O)cn1`: the compound was called inactive in experiment [1], in experiment [2], in experiment [3], in experiment [4], in [5] and in experiment [10]. The call in experiment [7], in [9] and in experiment [8] was inactive.

`Cc1cc(O)c(C(C)(C)C)cc1C(C)(C)C`: the call in experiment [1], in [2], in experiment [4], in experiment [5], in experiment [6] and in experiment [7] was inactive. Moreover, in [3], the AC50 was 2.2 µM (active).

For `CCn1c2ccccc2c2ccccc21`, the compound was called inactive in [1], in experiment [2], in experiment [4], in experiment [5], in experiment [6] and in [7]. Also, the AC50 in experiment [3] was 0.0275 µM (active).
